Laboratory results published in PubChem BioAssay (NCI).
The panel holds about 83,000 compounds, 20% with a hit somewhere; the sample as a whole holds those more often.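 A percent growth of 40 corresponds to 60% growth inhibition; 0 means no net growth; -100 means all cells died. Active threshold: below 10.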 Activity calls are given as the source filed them.

Assays:
Experiment in all cases: NCI-60 one-dose screen, 48 h (100 = growth as untreated, 0 = no growth, -100 = all killed)
[1] = test system: HOP-92 NSCLC; conditions: 10 µM unless noted
[2] = test system: NCI-H522 lung; conditions: 10 µM unless noted
[3] = test system: A549/ATCC NSCLC; conditions: 10 µM unless noted
[4] = test system: M14 melanoma; conditions: 10 µM unless noted
[5] = test system: SK-MEL-2 melanoma; conditions: 10 µM unless noted
[6] = test system: TK-10 renal; conditions: 10 µM unless noted
[7] = test system: ACHN renal; conditions: 10 µM unless noted
[8] = test system: CCRF-CEM leukemia; conditions: 10 µM unless noted
[9] = test system: RPMI-8226 leukemia; conditions: 10 µM unless noted
[10] = test system: OVCAR-5 ovarian; conditions: 10 µM unless noted
[11] = test system: OVCAR-4 ovarian; conditions: 10 µM unless noted
[12] = test system: SK-OV-3 ovarian; conditions: 10 µM unless noted
[13] = test system: HS 578T breast; conditions: 10 µM unless noted
[14] = test system: NCI/ADR-RES ovarian; conditions: 10 µM unless noted
[15] = test system: HCT-116 colon; conditions: 10 µM unless noted
[16] = test system: COLO 205 colon; conditions: 10 µM
[17] = test system: EKVX NSCLC; conditions: 10 µM unless noted
[18] = test system: SR leukemia; conditions: 10 µM
[19] = test system: IGROV1 ovarian; conditions: 10 µM

Measured: growth

COc1cc(N(CCCl)CCCl)ccc1C=Nc1ccccc1C(=O)O
inactive: [1] 97.8% | [2] 32.8% | [3] 92.6% | [4] 98.2% | [5] 113% | [6] 124% | [7] 97% | [8] 97.5% | [9] 97.2% | [10] 108% | [11] 104% | [12] 105% | [13] 81.5% | [14] 102% | [15] 108%

C[C@]12CC[C@H](OC3OC(O)C(O)C(O)C3O)C=C1CCC1C2CC[C@]2(C)[C@@H](c3ccc(=O)oc3)CC[C@]12O (stereo partly specified)
inactive: [3] 102%
active: [2] -61.4% | [16] -85.1% | [4] -81% | [5] -61.3% | [17] -86.6% | [8] -33.8% | [18] -42.7% | [9] -20.5% | [11] -41.9% | [12] -93.7% | [19] -12.1% | [13] 9.56% | [14] -71.2% | [15] -95.3%

c1ccc2nc(OCCN3CC3)ccc2c1
active: [18] -13.3% | [9] 9.61%
inactive: [2] 47.1% | [3] 74.1% | [16] 68.1% | [4] 86.5% | [5] 96.3% | [17] 80.7% | [6] 108% | [7] 88% | [8] 31.7% | [10] 86.2% | [11] 75.3% | [12] 96.7% | [19] 35.1% | [13] 98.3% | [14] 89.2% | [15] 25%

COc1ccc(OC)c(/C=C(/C)[N+](=O)[O-])c1
inactive: [3] 75.8% | [4] 47% | [5] 56.4% | [17] 83.9% | [13] 70.6% | [14] 81.1%
active: [2] -78.1% | [7] -27.7% | [8] -2.22% | [9] -21.9% | [19] -24.8% | [15] -91.4%

CCN(CC)c1ccc(C=C2C(=O)NC(=S)NC2=O)cc1
active: [9] -18.9%
inactive: [2] 86.5% | [3] 89.2% | [16] 104% | [4] 102% | [5] 98.1% | [17] 99.5% | [6] 108% | [8] 38.9% | [10] 95.1% | [11] 90.9% | [12] 94.1% | [19] 100% | [13] 88.6% | [14] 100% | [15] 93.9%

CNC(=O)Oc1cccc(N(C)C)c1
inactive: [2] 89.1% | [3] 93% | [16] 108% | [4] 107% | [5] 83.4% | [6] 108% | [7] 104% | [9] 101% | [10] 102% | [11] 106% | [12] 99.7% | [13] 108% | [14] 107%

[Br][Pb]([c]1ccccc1)([c]1ccccc1)[c]1ccccc1
active: [2] -92.3% | [3] -99.2% | [16] -98.7% | [4] -100% | [5] -96.6% | [17] -91.1% | [6] -100% | [7] -92.8% | [8] -21.5% | [9] -29.8% | [10] -93.1% | [11] -100% | [12] -100% | [13] -35.6% | [14] -71.6% | [15] -100%

Cc1ccc(C[As+](c2ccccc2)(c2ccccc2)c2ccccc2)cc1
active: [2] -22% | [3] 7.2% | [16] -55.7% | [4] 4.54% | [5] -16.9% | [9] -8.65% | [12] -4.76% | [19] 9.49% | [15] 2.52%
inactive: [6] 16.9% | [7] 49% | [8] 16.3% | [10] 31.8% | [11] 23.6% | [13] 21%

C=C=[CH][Sn]([c]1ccccc1)([c]1ccccc1)[c]1ccccc1
active: [2] -69.4% | [3] -58.7% | [16] -84.2% | [4] -66.1% | [5] -30.6% | [17] -32.7% | [6] -74.7% | [7] -49.4% | [8] -0.102% | [9] -17.5% | [10] -60.3% | [11] -40.2% | [12] -57.1% | [15] -97.4%
inactive: [13] 27%

O=C1NC(=O)C(CN2C(=O)C3(c4ccccc42)[C@H](Cl)C(=O)N3c2ccccc2)C(=O)N1 (stereo partly specified)
inactive: [2] 51.4% | [3] 77.3% | [16] 102% | [4] 105% | [5] 76.6% | [17] 79.3% | [6] 121% | [7] 88.7% | [8] 54.4% | [18] 15.2% | [9] 63.1% | [10] 84.6% | [11] 97.6% | [19] 49.4% | [13] 71% | [15] 79.9%
